# Laboratory results as given in PubChem BioAssay AID1259343 (VanderVen Lab, College of Veterinary Medicine, Cornell …, 2017).
# Among all 6,200 compounds or so, about 2,900 (47%) were called active. No stated cut-off is given here; in the data, active means inhibition above about 50%; inactive means the rest. So high a share suggests a set chosen from earlier hits. The list shows a part of the results.
# Test: Mycobacterium tuberculosis growth inhibition, primary screen (AID 1259343)
# Details: inhibition: at 10 µM, hits give high values; outcome: 10 uM
row,SMILES,inhibition
1,Cc1ccc(F)cc1Oc1ccc2c(C3CC3)noc2n1,46.9% (inactive)
2,N#CC(C#N)=NNc1ccc(F)cc1,91.2% (active)
3,O=C(NC1CCN(c2ccccc2C(=O)NCc2ccc(F)cc2)CC1)c1ccc(C(F)(F)F)cc1,-29.8% (inactive)
4,O=C(Cc1cc(-c2ccc(F)cc2)on1)NCCC1=CCCCC1,36.7% (inactive)
5,O=C(Nc1sc2c(c1C(=O)O)CCCC2)c1cccnc1,70.5% (active)
6,Fc1ccc(NN=C2c3ccccc3-c3ccccc32)cc1,44.1% (inactive)
7,Cc1cccc(C(=O)Nc2cc(-c3cccs3)nn2-c2nc(C(C)C)cc(=O)[nH]2)c1,-9.66% (inactive)
8,CCc1ccc(CN(C)Cc2nc(-c3cccc(Cl)c3)no2)nc1,24.1% (inactive)
9,Cc1ccc(-c2nsc(SCC(=O)Nc3cccc([N+](=O)[O-])c3)n2)cc1,71.1% (active)
10,Cc1nc(N)sc1N=Nc1cc(C(F)(F)F)ccc1Cl,18.3% (inactive)
11,C(=C\c1ccccc1)/CNc1ccc2c(c1)OCCO2,-42.5% (inactive)
12,CC(NC(=O)c1ccc(-c2ccccc2F)s1)C(=O)N1CCCCC1 (stereo not drawn),18.5% (inactive)
13,CC1(C)C(C=C(Cl)Cl)C1C(=O)OCc1cccc(Oc2ccccc2)c1 (stereo not drawn),-12.7% (inactive)
14,S=c1[nH]cc(-c2ccc(Cl)cc2)o1,-9.85% (inactive)
15,CCCc1cc(=O)[nH]c(-n2nc(C)cc2NC(=O)/C=C/c2ccc(OC)c(OC)c2)n1,102% (active)
16,CC(=O)N1CCN(CC(=O)Nc2nc3ccc(F)cc3s2)CC1,15.5% (inactive)
17,Cc1ccn2c(=O)nc(SCc3cccc(Cl)c3)nc2c1,86.3% (active)
18,O=C(c1cc(COc2cccc(C(F)(F)F)c2)on1)N1CCCN(c2ncccn2)CC1,inactive
19,COc1ccc(-c2cc(C(=O)O)n3nc(-c4ccc(Cl)cc4)cc3n2)cc1,41.5% (inactive)
20,CCc1ccc(Nc2ccc([N+](=O)[O-])c3nonc23)cc1,85.6% (active)
21,Cc1c(C(=O)NCc2ccc(Cl)c(Cl)c2)sc(=O)n1Cc1ccccc1F,-10.2% (inactive)
22,OCC1(Cc2ccccc2C(F)(F)F)CCN(c2ccc(Cl)cn2)CC1,8.01% (inactive)
23,Fc1ccccc1Cc1noc(CN2CCN(c3nc4ccccc4s3)CC2)n1,60.6% (active)

row,SMILES,inhibition
1,CC(=O)NCCC1CCCCN1C(=O)Nc1ccc(Oc2ccccc2)cc1 (stereo not drawn),83.9% (active)
2,Nc1cc(S(=O)(=O)Nc2ccc(Cl)cc2)ccc1Cl,89.1% (active)
3,Cc1ccc(Cl)cc1N1CCN(C(=O)Nc2nncs2)CC1,2.42% (inactive)
4,C(=Nn1c(-c2ccc3c(c2)OCCO3)csc1=NC1CCCCC1)c1cccnc1,9.36% (inactive)
5,Oc1ccc(C=Nn2c(-c3ccco3)csc2=Nc2ccc(F)cc2F)c(O)c1,6.26% (inactive)
6,O=C(NC1CCCCCC1)c1ccco1,55.1% (active)
7,CC(C)c1ccc(NC(=O)c2ccc(-c3ccnn3C)c3ccoc23)cc1,77.8% (active)
8,COc1ccc(NC(=O)CSc2cc(C)ccc2C)cc1Cl,88.7% (active)
9,COc1ccc(-c2cc(C(=O)O)n3nc(C(C)(C)C)cc3n2)cc1,53.5% (active)
10,O=P(Nc1cccc(F)c1)(Oc1ccccc1F)Oc1ccccc1F,22% (inactive)
11,CC(NC(=O)c1c(O)nc2sccn2c1=O)c1ccccc1 (stereo not drawn),90.9% (active)
12,CCC(CC)NC(=O)c1ccc(N2CCCCC2)c([N+](=O)[O-])c1,96.8% (active)
13,O=C1c2ccccc2S(=O)(=O)N1c1cccc(Cl)c1,inactive
14,Cc1cc(C(=O)Nc2ccc(C(C)C)cc2)c(C)o1,61.2% (active)
15,c1ccc(CCCCc2nn3c(C4CC4)nnc3s2)cc1,34.8% (inactive)
16,S=C(Nc1ccc2c(c1)OCO2)Nc1ccccc1Cl,19.5% (inactive)
17,N#Cc1c(Cl)nsc1NC1CCSc2c(F)cccc21 (stereo not drawn),11.2% (inactive)
18,CN(Cc1ccccc1O)C(=O)C1CCN(c2ccc(Cl)cn2)CC1,35.1% (inactive)
19,O=C(Nc1ccc(-c2ccco2)cc1)C1CCCN(Cc2cccc3c2OCO3)C1 (stereo not drawn),85% (active)
20,O=C(c1cc2cc(F)ccc2[nH]1)N1CCCC(CO)(Cc2cccc(Cl)c2)C1 (stereo not drawn),68.2% (active)
21,Cc1noc(C)c1CN1CCN2C(C(=O)Nc3ccc(-n4cccc4)cc3)=COC2=NC1=O,90.5% (active)
22,COc1cc(C(=O)NS(=O)(=O)c2ccc(C#N)cc2)ccc1C,21.9% (inactive)
23,FC(F)(F)c1cc(NCC2CC2)c2ccccc2n1,8.13% (inactive)

row,SMILES,inhibition
1,CCc1cc(=O)[nH]c(-n2nc(C)cc2NC(=O)c2ccccc2SC)n1,99.7% (active)
2,CC(NCc1ccco1)c1nnc(-c2ccc(F)cc2)o1 (stereo not drawn),25.6% (inactive)
3,NC(Cc1ccc(C(F)(F)F)cc1)c1csc(Nc2cc(Oc3ccccc3)ncn2)n1 (stereo not drawn),59.6% (active)
4,CC(C)c1ccc2[nH]c3c(c2c1)CCC/C3=N\N=C/c1ccncc1,78.2% (active)
5,COc1ccc(-c2coc3c(O)c(OC)ccc3c2=O)cc1,67% (active)
6,N#Cc1ccc(OCCn2nccc2-c2ccncc2)cc1,61.2% (active)
7,CN(Cc1ccc(Br)cc1)C(=O)Nc1ccc(F)c(F)c1F,44.5% (inactive)
8,COCc1nnc(NS(=O)(=O)c2ccc(Br)cc2)s1,inactive
9,Cc1cc(Br)ccc1NCC(=O)N1CCCCC1,95.6% (active)
10,COC(=O)c1ccc(NC(=O)c2ccc(Br)o2)cc1,83.8% (active)
11,O=S(=O)(Nc1nc2ccccc2nc1Nc1ccc2c(c1)OCO2)c1cccc2nsnc12,-10.2% (inactive)
12,O=C(O)c1sc2cc(Cl)ccc2c1Cl,87.1% (active)
13,CCOC(=O)C(C)Sc1ncnc2c1nnn2-c1ccc(OC)cc1 (stereo not drawn),75.5% (active)
14,C(=Nn1c(-c2ccco2)csc1=NC1CCCCC1)c1ccccn1,-7.16% (inactive)
15,CC(C(=O)NCc1cccs1)S(=O)(=O)c1ccc(C(F)(F)F)cn1 (stereo not drawn),14.3% (inactive)
16,COc1cccc(-c2ccnc3[nH]n(-c4ccccc4)c(=O)c23)c1,46.4% (inactive)
17,CN(Cc1cc(-c2ccncc2)no1)Cc1ccc(C2CCCCO2)s1 (stereo not drawn),27.1% (inactive)
18,CC(C(N)=O)N1CCC(c2nc3cc(Cl)ccc3s2)CC1 (stereo not drawn),38% (inactive)
19,O=C(Cn1nnc([N+](=O)[O-])n1)c1cccs1,98.8% (active)
20,Cc1ccc(Nc2nnc(SCC(C)C)s2)cc1,94.1% (active)
21,O=C(NCCc1ccc(Cl)cc1)N1CCN(c2ccccc2)CC1,13.3% (inactive)
22,S=c1[nH]nc(-c2ccc(Br)cc2)o1,80.5% (active)
